Data from the supplement of paper PMC10981050.
Several values for one entry are separate records, joined by “and”; a condition that tells them apart may be missing. Equal entries are not always repeated.

Tests used:
Experiment in all cases: cell viability relative to vehicle control; higher = less cytotoxic
Conditions in all cases: 10 µM
K562 = system: K562
Procedure, shortened: (§1)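 Four leukaemia lines, as CRISPR-edited mutant clones and isogenic wild-type clones, were tested against Selleck bioactive, kinase and epigenetic probe libraries after removal of identity-inconsistent compounds. Cells were exposed to a single 10 µM dose for 48 h, and CellTiter-Glo luminescence was then read. Viability was calculated relative to the on-plate vehicle control.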

MARIMO = system: MARIMO
Procedure, shortened: as §1

MOLM14 = system: MOLM14
Procedure, shortened: as §1

OCI-AML2 = system: OCI-AML2
Procedure, shortened: as §1

SMILES	cell viability (K562; SRSF2 genotype: SRSF2 P95H/wt)	cell viability (K562; SRSF2 genotype: SRSF2 wt/wt) [%]	cell viability (MARIMO; SRSF2 genotype: SRSF2 P95H/wt) [%]	cell viability (MARIMO; SRSF2 genotype: SRSF2 wt/wt) [%]	cell viability (MOLM14; SRSF2 genotype: SRSF2 P95H/wt) [%]	cell viability (MOLM14; SRSF2 genotype: SRSF2 wt/wt) [%]	cell viability (OCI-AML2; SRSF2 genotype: P95H/wt) [%]	cell viability (OCI-AML2; SRSF2 genotype: wt/wt) [%]
COc1cccc(Nc2c(C(N)=O)cnc3c(C)cc(S(=O)(=O)c4cccc(C(=O)N(C)C)c4)cc23)c1	109% and 106%	108	93.5	101	108	103	111	98.2
Cc1ccc(NCCN(C)CCNc2ccnc3cc(Cl)ccc23)c2c(=O)c3ccccc3sc12	75.8% and 92.5%	76.6	78	88.2	81	79.7	85.9	84
O=C(c1cccc(Br)c1)N1CCC(N2CCCC2)CC1	105% and 98.6%	91.6	92.3	110	105	105	87.9	101
Nc1nc(Cl)nc2c1ncn2[C@@H]1O[C@H](CO)[C@@H](O)[C@@H]1F [Clofarabine]	96.7% and 113%	105	11.5	8.77	2.95	0.83	5.47	4.64
COc1cc(Nc2ncc(F)c(Nc3ccc4c(n3)NC(=O)C(C)(C)O4)n2)cc(OC)c1OC	99.2% and 103%	104	83.7	85.8	22.3	19.6	41.2	47.7
COc1cc(C=O)cc(OC)c1O [Syringaldehyde]	110% and 99.8%	96	102	112	99.2	105	94.8	114
NC(=O)c1cnccn1 [Pyrazinamide (Pyrazinoic acid amide)]	107% and 105%	110	104	114	103	105	95.6	109
CCCCCCCCCCCCCCCCn1cc[n+](Cc2ccccc2)c1C	0.26% and 0.36%	0.22	0.21	0.19	0.01	0	0.05	0.07
COC(=O)N[C@H](C(=O)N1CCC[C@H]1c1ncc(-c2ccc(-c3ccc(-c4cnc([C@@H]5CCCN5C(=O)[C@@H](NC(=O)OC)C(C)C)[nH]4)cc3)cc2)[nH]1)C(C)C [Daclatasvir Digydrochloride]	79.2% and 78.8%	75.9	62.1	73.5	67.7	77.9	78.2	74
CC(=O)OCC(=O)[C@@]1(O)CC[C@H]2[C@@H]3CCC4=CC(=O)CC[C@]4(C)[C@H]3C(=O)C[C@@]21C [Cortisone acetate (Cortone)]	110% and 108%	118	118	109	112	112	117	109
Cc1cc(NS(=O)(=O)c2ccc(N)cc2)no1 [Sulfamethoxazole]	94.6% and 85.2%	92.6	89.7	95.6	99.8	91.1	85.2	95.5
CC1=C(C/C=C(\C)CCC[C@H](C)CCC[C@H](C)CCCC(C)C)C(=O)c2ccccc2C1=O [Vitamin K1]	101% and 88.9%	93.7	92.4	107	88.2	98	90.7	106
CCc1cc(C(N)=S)ccn1 [Ethionamide]	97.4% and 93.4%	91.2	97	98.1	106	100	94.3	97.7
Cc1ccc(NC(=O)Nc2cc(C(F)(F)F)ccc2F)cc1Nc1ccc2c(c1)NC(=O)/C2=C\c1ccc[nH]1	75.2% and 70.9%	62.1	84.4	92.2	86.5	94.4	74.4	70.1
C=C(C)C1CC=C(C=NO)CC1 (centres undefined) [Perillartine]	100%	98.3	104	105	93	99.8	100	112
COc1cc2c(Oc3ccc(NC(=O)C4(C(=O)Nc5ccc(F)cc5)CC4)cc3F)ccnc2cc1OCCCN1CCOCC1	0.8% and 0.64%	0.55	17.8	12.1	0.21	0.34	0.22	1.03
O=C(Nc1cnn2ccc(N3CCC[C@@H]3c3cc(F)ccc3F)nc12)N1CC[C@H](O)C1 [LOXO-101(sulfate)]	104% and 105%	104	113	118	97.6	104	98.2	104
COc1ncnc(NS(=O)(=O)c2ccc(N)cc2)c1OC [Sulfadoxine (Sulphadoxine)]	103% and 107%	98.1	104	105	95.4	100	98.5	96.3

SMILES	cell viability (K562; SRSF2 genotype: SRSF2 P95H/wt)	cell viability (K562; SRSF2 genotype: SRSF2 wt/wt) [%]	cell viability (MARIMO; SRSF2 genotype: SRSF2 P95H/wt) [%]	cell viability (MARIMO; SRSF2 genotype: SRSF2 wt/wt) [%]	cell viability (MOLM14; SRSF2 genotype: SRSF2 P95H/wt) [%]	cell viability (MOLM14; SRSF2 genotype: SRSF2 wt/wt) [%]	cell viability (OCI-AML2; SRSF2 genotype: P95H/wt) [%]	cell viability (OCI-AML2; SRSF2 genotype: wt/wt) [%]
NNC(=O)c1ccncc1 [Isoniazid (Tubizid)]	106% and 109%	112	101	107	107	106	102	115
CNC(=O)c1ccc(N2C(=S)N(c3cnc(C#N)c(C(F)(F)F)c3)C(=O)C23CCC3)cc1F	98.6% and 98.8%	103	104	110	98.4	109	96.2	88.1
Nc1nc2c(ncn2COC(CO)CO)c(=O)[nH]1 [Ganciclovir]	105% and 99.9%	106	100	108	112	104	91.1	104
Cc1ccc(-c2csc(NC(=O)c3ccccc3)n2)c(C)c1	80.3% and 83.3%	81.5	76.2	81	94.1	92.7	63.8	66.8
COc1ccc(O)cc1 [Mequinol]	103% and 95.3%	106	91.1	100	95.6	96.9	90.4	103
CCCc1cc(C)[nH]c(=O)c1CNC(=O)c1cc(-c2ccc(N3CCN(C)CC3)nc2)nc2c1cnn2C(C)C	15.9% and 4.45%	20.9	85.6	47.7	55.9	78.5	0.4	0.41
O=C(CCc1ccc(O)cc1)c1c(O)cc(O[C@@H]2O[C@H](CO)[C@@H](O)[C@H](O)[C@H]2O)cc1O [Trilobatin]	96.2% and 98.8%	96.8	99.7	105	89.2	98.9	92.6	106
O=C1CC(c2ccc(O)cc2)Oc2cc(O)ccc21 (centres undefined) [Liquiritigenin]	99.3% and 104%	106	116	93.6	99.8	104	121	99.3
CC[C@H]1OC(=O)[C@H](C)[C@@H](O[C@H]2C[C@@](C)(OC)[C@@H](O)[C@H](C)O2)[C@H](C)[C@@H](O[C@@H]2O[C@H](C)C[C@H](N(C)C)[C@H]2O)[C@](C)(O)C[C@@H](C)C(=O)[C@H](C)[C@@H](O)[C@]1(C)O [Erythromycin thiocyanate]	97.3% and 94.2%	94.6	82.7	91.9	87.9	89.1	87	90.1
O=C(CCCCCCNC(=O)c1cnc(N(c2ccccc2)c2ccccc2Cl)nc1)NO [Citarinostat (ACY-241)]	–	47.4	8.12	20.9	2.1	1.84	0.7	1.25
CS(=O)(=O)c1ccc([C@@H](O)[C@@H](CO)NC(=O)C(Cl)Cl)cc1 [Thiamphenicol (Thiophenicol)]	86.1% and 88.3%	87.7	103	101	98.5	96.8	97.3	91.2
COCCOc1ccc2c(c1)ncn2-c1ccc2cccc(N3CCC(N)CC3)c2n1	72.2% and 70.2%	63.5	2.19	1.07	0.96	-0.03	0.57	3.99
NC(=O)Nc1sc(-c2ccc(F)cc2)cc1C(N)=O	–	79.8	56.3	50	20.5	11	20.2	26.5
CCN(C)S(=O)(=O)Nc1ccc(F)c(C(=O)c2c[nH]c3ncc(-c4cnc(C5CC5)nc4)cc23)c1F	–	59.2	83.6	87.5	79.3	92.7	91.5	84.7
N#CCNC(=O)c1ccc(-c2ccnc(Nc3ccc(N4CCOCC4)cc3)n2)cc1 [Momelotinib (CYT387)]	81.2% and 85.3%	86.1	26.7	42.8	15	5.08	11	15.7
CCn1cc(C(=O)O)c(=O)c2c(N)c(F)c(NC3CCCCC3)cc21	–	80.6	94.2	125	106	117	120	136
CCN(CC)CCNC(=O)c1c(C)[nH]c(/C=C2\C(=O)Nc3ccc(-c4csc(-c5ccccc5)n4)cc32)c1C [Amcasertib (BBI503)]	0.84% and 1.26%	0.76	66.4	43.4	4.21	8.87	4.03	26
Cc1ncc(COP(=O)(O)O)c(C=O)c1O [Pyridoxal phosphate]	103% and 104%	105	100	106	100	106	103	110
